Drawing on PubChem BioAssay (NCATS), this text covers Potency for 21 compounds.

What all share (test): qHTS profiling for inhibitors of Plasmodium falciparum proliferation (AID 504749); also: nearly all actives have a fitted effect of over 60% in size
Conditions in all cases: P. falciparum in erythrocytes, SYBR Green DNA, 72 h; series mostly up to 28.7 µM
For orientation: Quantitative high-throughput screening tests each substance at several concentrations.

The subject of one experiment is CP247. The gist of the method: (§1)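 Infected RBCs, 0.3% parasitemia/2.5% Hct final; cpd 72 h, 37 C, 5% CO2; lysis buffer with saponin/triton/SYBR Green I, o/n RT dark; FI 485/535; norm. to artemisinin (0.29 uM) and DMSO.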
The subject of another experiment is CP250. A digest of the protocol: as §1
For the next experiment, the system named is CP252. The gist of the method: as §1
For the next experiment, the system named is CP256. The gist of the method:
as §1

The test system of a further experiment is CP260. The gist of the method: as §1
For a further experiment, the system named is CP262. The gist of the method: as §1
In another experiment the test system is CP265. A digest of the protocol:
as §1

In a further experiment the test system is CP266. A digest of the protocol: as §1
Another experiment has as its system CP268. The gist of the method:
as §1

For the next experiment, the system named is CP269. A digest of the protocol: as §1

The structures appear in SMILES notation. Results filed as inconclusive are left out. Active and inactive are the calls of the source. Calls follow the shape of the dose curve; as a rule, active = well fitted inhibition curve with a large enough effect; inconclusive = small, poorly fitted or top-dose-only effect; inactive = flat fitted curve, though single readings scatter.
Potency is read from the fitted curve at half-maximal effect.

Turning to `CC(=O)Oc1ccccc1C(=O)Nc1ncc([N+](=O)[O-])s1`, the Potency result in the experiment on CP247, with CP250, in the experiment with CP252, with CP256, in the experiment with CP262 and in the experiment with CP265 was “inactive” throughout. The Potency entry in the experiment with CP266, in the experiment with CP268 and in the experiment with CP269 was “inactive” in each case. Moreover, the Potency with CP260 is 8.91 µM (active).
Turning to `N[C@@H](C(=O)N[C@@H]1C(=O)N2C(C(=O)O)=C(Cl)CS[C@H]12)c1ccccc1`, the Potency result in the experiment on CP247, in the experiment with CP250, in the experiment on CP252, in the experiment with CP256, with CP260 and in the experiment on CP262 was “inactive” in each case. Moreover, the Potency entry in the experiment on CP265, in the experiment on CP266, in the experiment on CP268 and in the experiment on CP269 was “inactive” throughout.
On to `CCOC(=O)[C@H](CCc1ccccc1)N[C@H]1CS[C@H](c2cccs2)CN(CC(=O)O)C1=O`, for which the Potency entry in the experiment with CP247, in the experiment with CP250, with CP252, in the experiment with CP256, in the experiment with CP260 and with CP262 was “inactive” each time. For the same compound, the Potency entry in the experiment with CP265, in the experiment on CP266, with CP268 and with CP269 was “inactive” throughout.
Turning to `Cc1ccnc2c1NC(=O)c1cccnc1N2C1CC1`, the Potency entry with CP247, in the experiment with CP250, with CP252, in the experiment with CP256, with CP260 and in the experiment on CP262 was “inactive” each time. For the same compound, the Potency result in the experiment with CP265, in the experiment on CP266, with CP268 and with CP269 was “inactive” each time.
`Cc1cccc(Nc2ccncc2S(=O)(=O)NC(=O)NC(C)C)c1`: the Potency entry in the experiment with CP247, in the experiment with CP250, with CP252, in the experiment on CP256, in the experiment with CP260 and in the experiment with CP262 was “inactive” throughout. Also, the Potency entry in the experiment with CP265, in the experiment on CP266, in the experiment on CP268 and in the experiment on CP269 was “inactive” in each case.
As for `Cn1nnc2c(C(N)=O)ncn2c1=O`, the Potency result in the experiment on CP247, in the experiment with CP250, in the experiment with CP252, with CP256, in the experiment on CP260 and in the experiment with CP262 was “inactive” throughout. Moreover, the Potency result with CP265, with CP266, in the experiment with CP268 and with CP269 was “inactive” each time.
On to `O=C(O)c1cc(=O)[nH]c(=O)[nH]1`, for which the Potency entry with CP247, in the experiment on CP250, in the experiment on CP252, with CP256, with CP260 and with CP262 was “inactive” each time. Besides, the Potency result in the experiment with CP265, in the experiment with CP266, with CP268 and in the experiment with CP269 was “inactive” each time.
`O=C(O)c1cn(C2CC2)c2cc(N3CCNCC3)c(F)cc2c1=O`: the Potency entry in the experiment with CP247 was “inactive”.
With `OC(Cn1cncn1)(Cn1cncn1)c1ccc(F)cc1F`, the Potency entry in the experiment on CP247, in the experiment on CP250, with CP252, in the experiment with CP256, in the experiment on CP260 and in the experiment with CP262 was “inactive” in each case. For the same compound, the Potency result with CP265, in the experiment with CP266 and in the experiment with CP268 was “inactive” in each case.
In the case of `NC(N)=NC(N)=NCCc1ccccc1`, the Potency entry in the experiment on CP247, with CP250, with CP252, in the experiment on CP256, in the experiment on CP260 and with CP262 was “inactive” throughout. Besides, the Potency result with CP265, with CP266, in the experiment with CP268 and with CP269 was “inactive” throughout.
On to `CC[C@H](C)C(=O)O[C@H]1C[C@@H](C)C=C2C=C[C@H](C)[C@H](CC[C@@H]3C[C@@H](O)CC(=O)O3)[C@H]21`, for which the Potency entry in the experiment with CP247, in the experiment on CP250, with CP252, with CP256, in the experiment on CP260 and in the experiment on CP262 was “inactive” in each case. Further, the Potency result with CP265, in the experiment with CP266, with CP268 and in the experiment with CP269 was “inactive” each time.
For the compound `N=C(N)c1ccc(OCCCCCOc2ccc(C(=N)N)cc2)cc1`, the Potency in the experiment with CP247 was 1.12 µM (active); in the experiment on CP250, 2.51 µM (active); in the experiment with CP252, 2 µM (active); in the experiment on CP256, 0.501 µM (active); in the experiment with CP260 it was 2 µM (active); with CP262, 0.757 µM (active). Further, the Potency was 2.82 µM (active) with CP265, 1.69 µM (active) with CP266, 1.35 µM (active) in the experiment on CP268 and 0.536 µM (active) in the experiment with CP269.
Regarding `CN(C)CCc1c[nH]c2ccc(CS(=O)(=O)N3CCCC3)cc12`, the Potency entry in the experiment on CP247, in the experiment with CP250, with CP252, in the experiment on CP256, in the experiment on CP260 and in the experiment on CP262 was “inactive” each time. Also, the Potency entry in the experiment on CP265, with CP266, with CP268 and with CP269 was “inactive” in each case.
On to `CCCc1cc(C(N)=S)ccn1`, for which the Potency entry with CP247, in the experiment on CP250, with CP252, with CP256, in the experiment with CP260 and with CP262 was “inactive” in each case. Besides, the Potency result in the experiment with CP265, in the experiment on CP266, in the experiment on CP268 and in the experiment on CP269 was “inactive” throughout.
With `CC(C)NCC(O)c1ccc(NS(C)(=O)=O)cc1` (stereo not drawn), the Potency entry with CP247, with CP250, with CP252, in the experiment with CP256, with CP260 and with CP262 was “inactive” each time. For the same compound, the Potency result with CP265, in the experiment with CP266, in the experiment with CP268 and in the experiment with CP269 was “inactive” each time.
For `Nc1[nH]c(=O)ncc1F`, the Potency result in the experiment with CP247, with CP250, with CP252, with CP256, in the experiment with CP260 and in the experiment with CP262 was “inactive” each time. Moreover, the Potency entry in the experiment on CP265, in the experiment on CP266, in the experiment with CP268 and with CP269 was “inactive” each time.
For `CCCCOc1ccc(CC(=O)NO)cc1`, the Potency was 4.47 µM (active) in the experiment with CP247; 2.24 µM (active) in the experiment with CP250; 3.98 µM (active) in the experiment with CP252; 1.41 µM (active) with CP256; 2.82 µM (active) in the experiment with CP260; 2.56 µM (active) with CP262.
With `COc1cc(NCc2ccc3nc(N)nc(N)c3c2C)cc(OC)c1OC`, the Potency in the experiment with CP247 is 0.447 µM (active); with CP250, 0.794 µM (active); in the experiment with CP252, 0.251 µM (active); with CP256 it was 0.316 µM (active); in the experiment with CP260, 0.158 µM (active); with CP262, 0.169 µM (active). Moreover, the Potency in the experiment on CP265 was 3.16 µM (active); in the experiment with CP266, 4.26 µM (active); with CP268, 0.953 µM (active); with CP269, 3.38 µM (active).
Take `CN(CCOc1ccc(CC2SC(=O)NC2=O)cc1)c1ccccn1` (stereo not drawn): the Potency result in the experiment on CP247, in the experiment with CP250, in the experiment on CP252, in the experiment with CP256, in the experiment with CP260 and in the experiment on CP262 was “inactive” each time. Besides, the Potency entry in the experiment with CP265, in the experiment on CP266, with CP268 and in the experiment with CP269 was “inactive” each time.
With `Nc1nc(N)c2nc(CNc3ccc(C(=O)NC(CCC(=O)O)C(=O)O)cc3)cnc2n1` (stereo not drawn), the Potency result in the experiment with CP247, in the experiment on CP250, with CP252, in the experiment on CP256, in the experiment with CP260 and in the experiment on CP262 was “inactive” in each case. Also, the Potency entry in the experiment on CP265, in the experiment with CP266, with CP268 and with CP269 was “inactive” each time.
Turning to `CNC(=O)c1cc(Oc2ccc(NC(=O)Nc3ccc(Cl)c(C(F)(F)F)c3)cc2)ccn1`, the Potency in the experiment with CP247 and in the experiment with CP250 was 10 µM (active) throughout.
